According to PubChem BioAssay (NCATS):
Records with an inconclusive call do not appear. Calls of active or inactive are those of the source. Calls follow the shape of the dose curve; as a rule, active = well fitted activation curve with a large enough effect; inconclusive = small, poorly fitted or top-dose-only effect; inactive = no such curve, though single readings can be large or run the other way.

These molecules were tested against Cellular tumor antigen p53 (Homo sapiens) (UniProt P04637) (assay: Primary qHTS for small molecule compounds that upregulate eGFP-tagged delta133p53alpha (in N-terminal) cells. (AID 2060322;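 also: series mostly up to about 56 µM; 0% = DMSO vehicle and 100% = reference activator; nearly all actives have a fitted effect of over 75% in size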)). Details: NCI-H358 eGFP-delta133p53alpha fluorescence, 24 h; activation: stronger effect = higher value.
Cellular tumor antigen p53 (Homo sapiens), sequence (P04637 whole entry, looked up): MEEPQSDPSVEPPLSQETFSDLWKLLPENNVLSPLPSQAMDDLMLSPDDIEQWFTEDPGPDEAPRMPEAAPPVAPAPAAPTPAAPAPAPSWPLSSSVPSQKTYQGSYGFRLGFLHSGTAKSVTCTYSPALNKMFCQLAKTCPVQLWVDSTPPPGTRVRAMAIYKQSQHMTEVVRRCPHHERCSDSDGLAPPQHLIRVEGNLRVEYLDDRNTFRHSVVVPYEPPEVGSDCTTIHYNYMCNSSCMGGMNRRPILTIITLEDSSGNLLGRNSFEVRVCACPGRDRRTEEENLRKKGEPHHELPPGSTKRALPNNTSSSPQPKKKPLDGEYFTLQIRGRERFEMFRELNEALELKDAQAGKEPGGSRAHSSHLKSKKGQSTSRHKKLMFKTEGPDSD
Method in brief: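 NCI-H358 cells pre-induced 24 h with 10 ng/ml doxycycline to express N-terminal eGFP-delta133p53alpha, then dosed 24 h at 37C without doxycycline; fixed, Hoechst-stained, GFP intensity by laser scanning cytometry, normalized to DMSO (0%) and 57.5 uM 5-azacytidine (100%).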

Compound	activation
CN1[C@H]2CC(OC(=O)[C@@H](CO)c3ccccc3)C[C@H]1[C@H]1O[C@H]12 (stereo not given in full)	6.53% (inactive)
COc1ccc2cc(CCC(C)=O)ccc2c1	-16.4% (inactive)
NS(=O)(=O)c1ccc(N2CCCCS2(=O)=O)cc1	7.34% (inactive)
COc1cc(N2CCN(C)CC2)ccc1Nc1nc(N)c(C(=O)c2c(Cl)cccc2Cl)s1	-2.41% (inactive)
CCCOc1ccc2c(c1)CC[C@@H]1[C@@H]2CC[C@]2(C)C(OC)CC[C@@H]12 (stereo not given in full)	0.565% (inactive)
COc1cc(C(=O)NCCCCCC(=O)O)cc(OC)c1OC	-9.6% (inactive)
CC1CCc2c(N3CCC(O)CC3)c(F)cc3c(=O)c(C(=O)O)cn1c23 (stereo not given)	5.02% (inactive)
COc1ccc(-c2coc3cc(O)ccc3c2=O)cc1	-10.4% (inactive)
CCNC(=O)CCCC=CC[C@@H]1[C@H](C=CC(O)CCc2ccccc2)[C@@H](O)C[C@@H]1O (stereo not given in full)	-2.33% (inactive)
CCc1ccc(C=C2SC(=S)NC2=O)cc1	32.5% (inactive)
CCN(CC)CCNC(=O)COc1ccc(Cl)cc1	19.2% (inactive)
CCCOC(=O)c1ccc(O)cc1	-10% (inactive)
C/C(=N\O)[C@@H](C)NCC(C)(C)CN[C@H](C)/C(C)=N/O	-12.6% (inactive)
NC1CCN(c2nc3c(cc2F)c(=O)c(C(=O)O)cn3-c2ccc(F)cc2F)C1 (stereo not given)	11.9% (inactive)
Cc1ccc(C(=O)c2ccc(CC(=O)O)n2C)cc1	14.1% (inactive)
CN[C@H](CC(C)C)C(=O)N[C@H]1C(=O)N[C@@H](CC(N)=O)C(=O)N[C@@H]2C(=O)N[C@H]3C(=O)N[C@H](C(=O)N[C@H](C(=O)O)c4cc(O)cc(O)c4-c4cc3ccc4O)[C@H](O)c3ccc(c(Cl)c3)Oc3cc2cc(c3O[C@@H]2O[C@H](CO)[C@@H](O)[C@H](O)[C@@H]2O[C@H]2C[C@](C)(N)[C@H](O)[C@H](C)O2)Oc2ccc(cc2Cl)[C@H]1O	4.73% (inactive)
O=C(O)[C@H](CC(=O)N1C[C@@H]2CCCC[C@H]2C1)Cc1ccccc1	-15.3% (inactive)
Cc1cc(C)nc(NS(=O)(=O)c2ccc(N)cc2)n1	24.3% (inactive)
CCCCN(CCN(CCCC)C(=O)N1CCOCC1)C(=O)N1CCOCC1	-21.8% (inactive)
COc1cc2c(cc1O)CCC1C2CC[C@@]2(C)C1CC[C@@H]2O (stereo not given in full)	27.6% (inactive)

Compound	activation
CN1CCCN(C(=O)c2cccc(-c3ccc(C=C4C(=O)Nc5ccc(Cl)cc54)o3)c2)CC1	19.8% (inactive)
Nc1ccncc1N	21.8% (inactive)
CC(C)(C)[N+]([O-])=Cc1ccc(S(=O)(=O)O)cc1S(=O)(=O)O	-9.61% (inactive)
COc1cc2nc(Cl)nc(N)c2cc1OC	-37.9% (inactive)
CC1(C)[C@@H]2CC[C@@]1(C)C(=O)C2	-0.837% (inactive)
O=C(O)Cn1c(=O)n(Cc2ccc(Br)cc2F)c(=O)c2ccc(Cl)cc21	-5.08% (inactive)
Clc1ccc2c(c1)Nc1ccccc1S2	20.9% (inactive)
CCN(CC)S(=O)(=O)c1ccc(C(=O)O)cc1	-11.7% (inactive)
Cc1c(Cn2ccnc2)c2ccccc2n1CCC(=O)O	-8.47% (inactive)
N=C(N)N	7.34% (inactive)
O=C1c2ccccc2C(=O)C1c1ccccc1	-12.6% (inactive)
CC(C)c1onc(-c2c(Cl)cccc2Cl)c1COc1ccc(C=Cc2cccc(C(=O)O)c2)c(Cl)c1	-0.915% (inactive)
CCCOC(=O)c1ccccc1	-2.82% (inactive)
NS(=O)(=O)c1cc(C2(O)NC(=O)c3ccccc32)ccc1Cl (stereo not given)	-33.3% (inactive)
C#C[C@]1(O)CC[C@H]2[C@H]3CCc4cc(OC)ccc4[C@H]3CC[C@@]21C	-30% (inactive)
CCC(=O)O[C@]1(C(=O)COC)[C@@H](C)C[C@H]2[C@@H]3CCC4=CC(=O)C=C[C@]4(C)C3(F)[C@@H](O)C[C@@]21C (stereo not given in full)	-4.18% (inactive)
CON=C(C(=O)N[C@@H]1C(=O)N2C(C(=O)OCOC(=O)C(C)(C)C)=C(C=Cc3scnc3C)CS[C@H]12)c1csc(N)n1	-6.48% (inactive)
NC[C@H]1O[C@H](O[C@H]2[C@H](O[C@@H]3O[C@H](CO)[C@@H](O)[C@H]3O)C(O)[C@H](N)C[C@@H]2N)[C@H](N)[C@@H](O)[C@@H]1O (stereo not given in full)	0% (inactive)
COc1cc(OC)cc(-c2ccc3ncc4ccc(=O)n(-c5ccc(N6CCNCC6)c(C(F)(F)F)c5)c4c3c2)c1	-7.04% (inactive)
CCC(C(=O)OCCN(CC)CC)c1ccccc1 (stereo not given)	-1.67% (inactive)
